40 sequences from the supplement of paper PMC6555819 can be followed below.

The assay deals with VDR:RXRa (NR concentration 270 nM, RXRa partner concentration 90 nM). The assay can be described thus: PBM binding z-score (relative to random genomic background probes); higher = stronger binding; sequences stand for … in GC…GCGATTGACAGCGTAGAATGAAGG
Here is the method: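 Protein-binding microarray (Agilent 4x180K custom design, double-stranded 60-nt probes: 5' GC cap, 34-nt variable region, 24-nt constant primer region; full probe sequence given). Purified or IVT nuclear receptor:RXRα heterodimers (3:1 NR:RXRα, mostly 270:90 nM) or homodimers were incubated for 1 h in PBS with 2% milk and no ligand, then detected with Alexa488 antibodies. Fluorescence from o1-orientation probes (~5 replicates averaged) was converted to z-scores against 500 random hg19 background probes. Variable regions are seed direct-repeat (DR0–DR5) sites, all their single-nucleotide variants and half-site ablations.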
Sequence ACTCTTAGTTGAGACGAGGGCAACCGATAGGTTG showed a PBM binding z-score of 0.492.

In turn, CCTCGGAGGACAACAGGAGGTCAGATCTGCCAGA showed a PBM binding z-score of 1.72.

For the sequence ACTAATAGTTGACTTAGGGCAACCGATACGACGC, the PBM binding z-score stood at 0.357.

ACTAGCAGGCCAAGGGTCACTCAAGATTAGTCCG showed a PBM binding z-score of 2.61.

AGAATGAGGTTATTAAGAACAGGGAATTGCGGTC showed a PBM binding z-score of 1.83.

As to CAAACTAGGTCAAGAGGTCATAGTCCGCTTCCCG, the PBM binding z-score came to 5.59.

Consider TCTAGTTGGTAACGGAGGTCACACACGACGGGTA, for which the PBM binding z-score amounted to 3.8.

AGAACGAGGGCAATGCGTTGATAGCACGGGTGGC returned a PBM binding z-score of 1.16.

Regarding TCTTGTAGATCAGCAGGTTAGGAAAGCTGGCCAA, the PBM binding z-score is 0.153.

GCGACTGGGGCATCAGCAGGTTACCATAACTTAA displayed a PBM binding z-score of 0.0367.

The sequence CGAACGAGGGCCTGAGTTGATAGCAAATGCCGAT came in with a PBM binding z-score of -0.469.

ACTTACGGGTCAACGAGGCTATAGCACGCGTATA yielded a PBM binding z-score of 6.74.

In turn, CCTACTGGGCCAAGGGCATTGATCAGTCAAAGCA returned a PBM binding z-score of -0.469.

TTACCTAGGTGAGCTGAGGTCGTTGATCCAACTC: the PBM binding z-score amounted to 3.05.

Sequence CCTGCCAGGTCAATGGTCAGCTAAAGCAGCTCGC had a PBM binding z-score of 1.5.

As to TGAATGCGGTTATAAGATCAGGGAACGTTGCAAA, the PBM binding z-score was -0.0836.

Regarding TCTATTAGTGGAAGGGCAACCGACGAGTCCGTTT, the PBM binding z-score was found to be 0.969.

Take TAGCCTAGTTCATTGGGCCAGTATAGTACGCATC: the PBM binding z-score amounted to 1.17.

The sequence GCATATATGTAATACAAGGTGAAAGTCCGATTGT registered a PBM binding z-score of 0.278.

For ACTAGTTGGTCAGCGGAGGTCACACACAATTCGG, the PBM binding z-score was found to be 3.98.

Consider CAAACTAGGTCAAGGGTCAAAGTCGAGCCAACCA, for which the PBM binding z-score was found to be 5.5.

Regarding AGAACGAGGGCAATGAATTGATAGCACGGGTGGC, the PBM binding z-score was found to be 0.305.

Regarding ATCTTTAGGTAAAAGTTCAGTGAATCCCGAGGAT, the PBM binding z-score came to 1.43.

TCTAGCAGGCCAGTGGGTCACTCAAGAGGTACGG had a PBM binding z-score of 0.297.

As to ACAGACAGGTGAGTGAAGATAACTCAGCTGGACG, the PBM binding z-score was -0.413.

As to CCTTACGGGTCACGAGGTTATTGCACGACGAGCG, the PBM binding z-score came to 5.3.

In turn, CGTCAAAGTTCAACTAAGGCAACGTAAAGCACGC returned a PBM binding z-score of 4.19.

For TCTCGTAGGACACGAAGGTCAGAGCTTTCCAGAG, the PBM binding z-score amounted to 1.71.

Sequence AGAACGAGGGCAATGAGTTGATAGAACGGGTGGC had a PBM binding z-score of 5.04.

CGTACTAGGTCAAGGACAGTGAATCTCCGCACGC showed a PBM binding z-score of 1.33.

On to ACTATTAGTTGACCTAGGGCAACCGATACGACGC, for which the PBM binding z-score came to 1.96.

Consider GCTGCTAGGTCAGGTGGGTCAGCTAACGGGTACG, for which the PBM binding z-score was 2.75.

Sequence TAGCCTAGGTCATTCAGGGGCCAGTAAAGAAAGC had a PBM binding z-score of 3.21.

With ACTATTAGTTGAGACGAGGGTAACCGATAGGTTG, the PBM binding z-score is 0.26.

In turn, ACTATTAGTTGACTTAGGGCAACAGATACGACGC displayed a PBM binding z-score of 0.323.

Consider CCGACTGGGGCTTAAGGTTACCATAAGCCAGCCC, for which the PBM binding z-score is -0.156.

As for ATCGAAAGGTCGAAGTGAGTATAGAGAAAGGGAA, the PBM binding z-score was 2.7.

For TCAGACAGGTGAAGGTGACTCAGGTACGCAGTCG, the PBM binding z-score was determined as 1.04.

As for CGAACTAGGTCATCCAGGACTGTGAATACATTGA, the PBM binding z-score came out at 2.81.

Take CCTTACGGGACACGAGGTTATAGCACGACGAGCG: the PBM binding z-score worked out at 0.648.
